Laboratory results: PubChem BioAssay (NCATS)
Several values for one entry are separate records, joined by “and”; a condition that tells them apart may be missing. Equal values may be shown once. Records with an inconclusive call do not appear. Entries that show only a call come without a potency. A number with no mark means an inactive call. Activity calls are given as the source filed them. The call rests on the fitted dose curve; in most records, active means well fitted curve in the direction sought with a large enough effect; inconclusive means small, poorly fitted or top-dose-only effect, or another doubt; inactive means no such curve, though single readings can be large; an effect the other way counts as inactive or inconclusive. Square brackets hold non-standard residues; d marks the D form. Peptide text beside a SMILES is read from it. pGlu = O=C1CC[C@@H](C(=O)O)N1; Thz = O=C(O)[C@@H]1CSCN1

Key:
[1] = target: Cellular tumor antigen p53 (Homo sapiens) (UniProt P04637); assay: Primary qHTS for small molecule compounds that upregulate eGFP-tagged delta133p53alpha (in N-terminal) cells. (AID 2060322); conditions: NCI-H358 eGFP-delta133p53alpha fluorescence, 24 h; activation: active compounds read high; further: nearly all actives have a fitted effect of over 75% in size; further: potency means the concentration at half of the fitted maximal effect
Chain of Cellular tumor antigen p53 (Homo sapiens) (P04637 whole entry, looked up): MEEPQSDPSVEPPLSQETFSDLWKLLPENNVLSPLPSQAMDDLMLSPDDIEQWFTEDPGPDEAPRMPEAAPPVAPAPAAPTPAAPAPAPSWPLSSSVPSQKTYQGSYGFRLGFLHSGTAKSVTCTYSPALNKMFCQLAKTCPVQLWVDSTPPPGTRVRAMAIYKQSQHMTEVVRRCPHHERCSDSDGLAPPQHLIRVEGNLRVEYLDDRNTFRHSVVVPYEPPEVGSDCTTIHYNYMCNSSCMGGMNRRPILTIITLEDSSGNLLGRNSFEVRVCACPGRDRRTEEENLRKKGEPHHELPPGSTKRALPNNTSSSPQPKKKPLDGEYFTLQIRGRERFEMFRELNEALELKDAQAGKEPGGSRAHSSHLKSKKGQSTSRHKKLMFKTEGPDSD
Method in brief: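 NCI-H358 cells pre-induced 24 h with 10 ng/ml doxycycline to express N-terminal eGFP-delta133p53alpha, then dosed 24 h at 37C without doxycycline; fixed, Hoechst-stained, GFP intensity by laser scanning cytometry, normalized to DMSO (0%) and 57.5 uM 5-azacytidine (100%).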

[2] = target: Aldehyde dehydrogenase, mitochondrial (Homo sapiens) (UniProt P05091); assay: qHTS for Inhibitors of the Aldehyde Dehydrogenase Family (ALDH2) Primary screen (AID 2061308); conditions: ALDH2 enzyme inhibition qHTS, 1536-well; series mostly up to 56 µM; further: nearly all actives have a fitted effect of over 55% in size
[3] = target: Retinaldehyde dehydrogenase 3 (Homo sapiens) (UniProt P47895); assay: qHTS for Inhibitors of the Aldehyde Dehydrogenase Family (ALDH1A3) Validation screen (AID 2061312); conditions: ALDH1A3 enzyme inhibition qHTS validation, fluorescence; series mostly up to 84.7 µM; further: nearly all actives have a fitted effect of over 45% in size
[4] = target: Retinaldehyde dehydrogenase 3 (Homo sapiens) (UniProt P47895); assay: qHTS for Inhibitors of the Aldehyde Dehydrogenase Family (ALDH1A3) Primary screen (AID 2061315); conditions: ALDH inhibition qHTS; series mostly up to 56 µM

SMILES | activation [1] | Potency [2] | Potency [3] | Potency [4] | Potency [1]
O=C(CSc1nc2c(c(=O)n1-c1ccccc1)SCC2)Nc1ccc(-c2ccccc2)cn1 | 11.5% | inactive | inactive | inactive | 
CC(C)(C)c1ccc2c(c1)CC[C@H]2NC(=O)Nc1cccc2[nH]ncc12 | -6.68% | inactive | inactive | inactive | 
Cn1c(CO)c(-c2ccccc2)c2cc([N+](=O)[O-])ccc21 | -4.77% | inactive | inactive | inactive | 
O=C(OC1CN2CCC1CC2)N1CCc2ccccc2C1c1ccccc1 (stereo not drawn) | -3.82% | inactive | inactive | inactive | 
CCOC(=O)Nc1cc(-c2ccc(C)c(NS(C)(=O)=O)c2)nn2c(C)nnc12 | 22.9% | inactive | inactive | inactive | 
CCOC(=O)c1ccc(N(C)c2csc(-c3ccccc3)n2)cc1 | 0% | inactive | inactive | inactive | 
CCC(C)c1ccc(NC(=O)Cn2cnc3c2c(=O)n(C)c(=O)n3C)cc1 (stereo not drawn) | 11.5% | inactive | inactive | inactive | 
CNC(=O)c1ccccc1Nc1nc(Nc2ccc(N3CCNCC3)cc2)ncc1Cl |  | inactive | inactive | inactive | 1350 nM (active)
COc1cc(N2CCOCC2)ccc1NC(=O)c1csc(-c2cccnc2)n1 | 24.8% | inactive | inactive | inactive | 
CC1(C)CCC(C)(C)c2cc([C@@H](O)C(=O)Nc3ccc(C(=O)O)cc3F)ccc21 | -4.77% | inactive | inactive | inactive | 
O=C(NC/C=C/CN1CCN(c2cccc(Cl)c2Cl)CC1)c1ccc(-c2ccccn2)cc1 | 6.68% | inactive | inactive | inactive | 
CCOC(=O)N1CCC(NCCNC(=O)c2ccccc2C)CC1 | 6.68% | inactive | inactive | inactive | 
C[C@@H](NC(=O)[C@H](O)c1cc(F)cc(F)c1)C(=O)N[C@@H]1C(=O)N(C)c2ccccc2-c2ccccc21 | -6.21% | inactive | inactive | inactive | 
CN1CCC(c2c[nH]c3ccc(NC(=O)c4ccc(F)cc4)cc23)CC1 | -11% | inactive | inactive | inactive | 
CCCC(=O)C1CCN(c2ncnc3c2CN(C(=O)c2ccc(-c4ccccc4)cc2)CC3)CC1 | -12.4% | inactive | inactive | inactive | 
Cc1noc(C)c1-c1cc(O)cc(C(O)c2ccccc2)c1 (stereo not drawn) | 10.1% | inactive | inactive | inactive | 
CCNC(=O)N1CCCN(c2ccc(C(=O)NCCc3ccc(Cl)cc3Cl)cc2NC(=O)c2cccc(Cl)c2)CC1 | 1.91% | inactive | inactive | inactive | 
O=C(NCC1CCN(Cc2cccc(Cl)c2)CC1)[C@@H]1CCCN(c2ncnc3c2nc2n3CCCC2)C1 | 0% | inactive | inactive | inactive | 
O=c1[nH]cnc2c1ncn2[C@@H]1O[C@H](CO)[C@@H](O)[C@H]1O | -11.7% and 6.21% | inactive | inactive | inactive | 
CCc1ccc(-c2nc(CSCC(=O)NCCc3ccccc3)c(C)o2)cc1 | -12.9% | inactive | inactive | inactive | 
COc1ccc(-c2nc(-c3cc(C(F)(F)F)cc(C(F)(F)F)c3)n(Cc3ccc(C(N)=O)cc3)c2-c2ccc(OC)cc2)cc1 | -11% | inactive | inactive | inactive | 
c1ccc(-c2ncc(CN3CCN(c4ncccn4)CC3)[nH]2)cc1 | -2.39% | inactive | inactive | inactive | 
CC(=O)c1ccc2c(c1)[C@H](NC(=O)c1ccc(F)c(Cl)c1)[C@H](O)C(C)(C)O2 | 7.16% | inactive | inactive | inactive | 
COc1ccc(CN2CCN(C(=O)CCNC(=O)c3ccc(C(C)(C)C)cc3)CC2)cc1 | -7.16% | inactive | inactive | inactive | 
CC(C)(C[C@@](O)(Cc1cc2ccncc2[nH]1)C(F)(F)F)c1cc(F)ccc1O | 13.4% | inactive | inactive | inactive | 
CC(=O)NC[C@H]1CN(c2ccc(N3CCSCC3)c(F)c2)C(=O)O1 | 0% | inactive | inactive | inactive | 
O=C1CC[C@@H](C(=O)N2CSC[C@H]2C(=O)O)N1 ([pGlu]-[Thz]-OH) | 1.43% | inactive | inactive | inactive | 
